# Laboratory results reported in PubChem BioAssay AID1159506 (National Center for Advancing Translational Sciences (NCATS), 2015).
# Over roughly 59,000 sequences, the read-out has its median near -0.00055; the lowest 2% begin near -2. This is one part of a sample in which the lowest values are shown more often than they occur.
# Experiment: Identification of proteins required for the processing of the EWS-FLI1 nascent transcript;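 also: robust z of luciferase light less the median z of siRNAs with the same seed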
# Conditions: TC32 Ewing sarcoma NR0B1-luc vs CMV-luc (EWS-FLI1 target promoter against control promoter), 48 h; screened at 20 nM (by protocol)
# Outline: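 Readout: OneGlo luminescence, 48 h post-transfection, TC32-NR0B1-luc vs TC32-CMV-luc in parallel. siRNA 20 nM final, RNAiMax lipid, 600 cells/well; z-score-MAD transformed, then seed-adjusted.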
row,Sequence,seed-corrected z-score
1,UGUAGGACAAGCGCUGCUG against DGCR6,-0.188
2,UUUUGAACCAGGGUAGUUC against GNA15,0.0907
3,AUCGCUGUUAAGAAGCUCC against CIITA,-0.918
4,UGUAGAAUGAUCACCAACC against PCNX4,0.471
5,UAAGGUCCCAGAAAGGCCU against ZP4,0.208
6,AUCGAAAUAAGUCAGAUAG against NAA25,0.893
7,AAUUUUAUCACCCAGAAAC against FCGR2B,0.134
8,UUCAUUUGCUCGAUGGUUG against MAPK1,1.09
9,UUGGAUUGGCGCUAUGUUC against ANKRD20A18P,-0.888
10,UUCUGAAUCAAAGUUGUUC against CBLN1,0.758
11,AUAGAUUAACCAUGUUUCC against KCNN3,-0.34
12,UAAGGUUCGACCUGCAGAG against MNX1-AS1,-2.4
13,UCUGCGACAUUCCUCAUAG against XPO1,-0.546
14,UUAGCAUCUGCAGCAUUCU against RBMY2DP,-0.255
15,UCAGCAUCUUCCAUGAUAG against B3GNT4,-0.437
16,UUUCCGGAUCAGACCGUGC against RPS29,1.1
17,AAUGAUGAAUCCACCUUCG against ARMC10P1,-0.435
18,AAGUUGCUCAGAAACUUGG against WNT9B,-3.07
19,UUCGAUUCCAAGCCUUACG against CCDC113,0.591
20,AAGAGCAGUAUAGCCCUUG against FAM219B,-2.73
21,UAGUAAAUGAACGAAGGCG against MAD2L1,0.0839
22,UUCUCUAUCUCAUGAAUCC against RAB19,0.0141

row,Sequence,seed-corrected z-score
1,UUUGUUACUUUGUCCAUUC against ARMC9,-0.253
2,AAGUGGUCAAAAUCCGCUC against LOC728613,-1.66
3,UUCGACCCAAGGUUUGUGC against DBF4,0.865
4,UCGGUGAUGAGGCUGAUCC against G6PC3,-0.843
5,UGAGUUUCCAUGCAUAGGA against GOLGA7,-3.67
6,UCCUUUAGAACUCUCGAUC against WIPF3,0.233
7,UACUGAUUGAGUGCCCUGC against FGGY,-5.78
8,AUCGAUUUUAAUGAACCGC against RPS4X,1.4
9,AUUGGUAUCCUAACUAUUC against EFHD1,0.876
10,UUCUCCUUCACAUACCGGC against CLK3,0.176
11,AUCAAUUUGUCCUCCAUCC against RNPS1P1,-0.331
12,UAUUCAGCAUUCUCUAUCU against DDAH2,-0.379
13,AACGUAGAAAAGCAUAUCG against DENND5B,-0.0535
14,UAGGCGAAUACAGUUAGGG against PRDM11,-0.0836
15,AAAAUAAUCGAUGUGAUUU against FOXI3,-0.41
16,UUGGGCUUCUUCCUAAUGC against SLC16A3,-0.147
17,UGAGAGUUAAAGGCCUUUC against ABHD14A,-2.97
18,AUAGGCAUAUGGUUAGGCC against SS18,-2.03
19,UAUUGGAUCCGGUGCAACC against SYPL2,-0.246
20,UCAGGGUAUUCAUUGGUGC against INCA1,-3.45
21,UUCUGAUUCUGCUUGUUGG against MPRIP,-2.12
22,UACGCGGGCAAACUUCUCC against LRRC14,0.0562

row,Sequence,seed-corrected z-score
1,AUCACUCUCACAUACAUGG against RCAN1,-0.288
2,UCGUUGUUCAAACCAUUCC against ZEB2,-2.94
3,AAUUCAUCCAUGAUUCUGC against FAM134B,-0.291
4,UAAGUUUAUAGUUGGGAAC against RPS25P6,-0.0501
5,UUUCGAGUUUCAAUGCUCC against SEC31A,0.675
6,UUCAGACUUGUUUUCACCC against POU1F1,-0.00706
7,UACUUUGUUAUAGGAUCUC against CWC22,-0.653
8,UAAGUUCUUGUAUCUUCCC against ATP6V1G3,0.313
9,UAAUGUACUCGUCACACCU against BICD2,-2.89
10,AUACGUGUUCUCAAUGAUC against RNF121,0.696
11,AGAGUGACCAGUCCGGUAG against CIDEA,0.43
12,UCCGUGCACAUCUUAUAGG against HMG20B,0.0817
13,UUGUUUACAAUUGAAACUC against RPS7,2.49
14,UUUCUGGUGACCCUUUUUC against TSG101,-0.683
15,AUAUGAUUCCCAAUUAAUG against TMEM119,1.74
16,UGUUAGCUCAGUCACGUAG against GBP7,0.141
17,AAGGUGCACAAGUAAAGCC against LOC730100,-2.05
18,UAGUUGCCUAAUUACACUG against MYO3A,-2.22
19,UCAGGUACAAUUCUGAUUC against KRT38,-0.223
20,UUCCUUCCUCGUUCAUUGC against KGFLP1,-2.1
21,UCUCGUUAGUGAUUAAGUC against SULF1,-0.403
22,UUCACGUUCAUUGCAGUCU against RAB5C,-1.4

row,Sequence,seed-corrected z-score
1,UUCGAGACGAUUUCCAGUG against CMIP,-2.27
2,UUUACCACAGGUUUCUUCC against HIRIP3,-0.591
3,UGAACUCCUUCAAUCCUGC against AHSP,0.888
4,AUCGUAGUCAGUGUAUCUG against PPARGC1B,-0.163
5,UCAGUUGCUUAUGAUAGUC against CCDC73,-2.71
6,UAGAGUUUCGGUUUAAAUG against RBBP5,0.215
7,UUUCGAAGUUGCAUGGUUG against KDM5D,-0.291
8,UGAACUUCUGGAGUCCCUC against CCDC115,1.1
9,AUCCUUCUUGAAGUCGGCG against OAF,2.26
10,UUCAUGGUAGGAAAGGUCU against DXO,1.33
11,UUCGGACUCAGCUUCUCCA against EXD3,0.0948
12,UAACUUGUUUGUUUACAAC against RPL21P62,-3.04
13,UCUUCGUCAUCGUUCAUUC against ZC3H4,-2.37
14,AUCACGUUUAUGUCCAUUG against BMPER,-0.464
15,UCGUGUAAAACAACAUGCG against AGMO,-0.652
16,UUUGCUCCCUUCACUCUGC against DVL1,0.689
17,AGAUCUACUACAGCCGUUC against RARS2,0.391
18,UUCGGAACCGGAGAUCCCA against RIPK4,-0.395
19,UAAAUGGCCGUGAUCAAUC against PRDM16,-0.168
